High-throughput results as filed in PubChem.
An excerpt weighted towards active compounds, which were near 10% of everything screened.
G9a inh – qHTS Assay for Inhibitors of Histone Lysine Methyltransferase G9a; Histone-lysine N-methyltransferase EHMT2 (Homo sapiens), Q96KQ7; G9a H3K9 monomethylation, AlphaScreen, 2 h; Potency, µM (titrated, usually from 102 µM), for the others: at the top dose activity, negative = inhibition, usual class: inhibitors; actives 8.8% (n = 350,000); AID 504332, 2011; also: % is scaled to controls: 0 for no effect and ±100 for the full control effect; nearly all actives have a fitted effect of over 75% in size
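Chemiluminescent proximity detection of H3K9 monomethylation, read after 10 min bead incubation in the dark. Reaction: 20 nM G9a, 500 nM biotin-H3K9 peptide, 20 uM SAM cofactor, 2 h, room temperature, following 15 min enzyme-compound preincubation.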
HP1b chromo inh – HTS for Inhibitors of HP1-beta Chromodomain Interactions with Methylated Histone Tails. AlphaScreen HP1-beta / biotin-H3K9me3 peptide binding. Chromobox protein homolog 1 (Homo sapiens), P83916. Potency, µM (highest dose often 114 µM), for inactives: at the top dose activity change, negative = inhibition, usual class: inhibitors. AID 540317, 2011. actives 0.56% (n = 390,000); also: nearly all actives have a fitted effect of over 70% in size
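HP1-beta protein (50 nM final) preincubated 30 min at room temperature with biotinylated H3(1-18)K9me3 peptide (50 nM) in PBS pH 7.4, 0.01% Tween-20, then compound added for 30 min. AlphaScreen streptavidin donor/nickel chelate acceptor beads (10 ug/mL final), 30 min dark, luminescence read.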
JMJD2A Tudor – qHTS Assay for Inhibitors of JMJD2A-Tudor Domain. Lysine-specific demethylase 4A (Homo sapiens), O75164. AlphaScreen JMJD2A-Tudor / H3K4me3 peptide binding. Potency, µM (titrated, usually from 114 µM), for the others: at the top dose activity change, negative = inhibition, actives largely listed as inhibitors. actives 4.4% (n = 390,000). AID 504339, 2011; also: % is scaled to controls: 0 for no effect and ±100 for the full control effect; nearly all actives have a fitted effect of over 50% in size
BAZ2B block – qHTS Assay for Inhibitors of BAZ2B. AlphaScreen BAZ2B-H3K14Ac peptide displacement. Bromodomain adjacent to zinc finger domain protein 2B (Homo sapiens), Q9UIF8. Potency, µM (titrated, usually from 114 µM), without a hit: top-dose activity change, negative = inhibition, actives largely listed as inhibitors. AID 504333, 2011. actives 4.4% (n = 360,000); also: % is scaled to controls: 0 for no effect and ±100 for the full control effect; nearly all actives have a fitted effect of over 60% in size
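Multi-concentration screen (max 110 uM) measuring displacement of acetylated histone H3 peptide from BAZ2B by AlphaScreen, using 50 nM protein, 50 nM peptide and 10 ug/mL streptavidin donor plus Ni-chelate acceptor beads.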
GLS inh – qHTS for Inhibitors of Glutaminase (GLS); actives 0.21% (n = 410,000); GLS enzymatic activity, qHTS titration; AID 624170, 2012; Glutaminase kidney isoform, mitochondrial (Homo sapiens), O94925; Potency, µM (series often up to 45.5 µM), for inactives: at the highest dose activity change, negative = inhibition, hits mostly inhibitors; also: % is scaled to controls: 0 for no effect and ±100 for the full control effect
Target sequence (O94925 whole entry, looked up, canonical isoform): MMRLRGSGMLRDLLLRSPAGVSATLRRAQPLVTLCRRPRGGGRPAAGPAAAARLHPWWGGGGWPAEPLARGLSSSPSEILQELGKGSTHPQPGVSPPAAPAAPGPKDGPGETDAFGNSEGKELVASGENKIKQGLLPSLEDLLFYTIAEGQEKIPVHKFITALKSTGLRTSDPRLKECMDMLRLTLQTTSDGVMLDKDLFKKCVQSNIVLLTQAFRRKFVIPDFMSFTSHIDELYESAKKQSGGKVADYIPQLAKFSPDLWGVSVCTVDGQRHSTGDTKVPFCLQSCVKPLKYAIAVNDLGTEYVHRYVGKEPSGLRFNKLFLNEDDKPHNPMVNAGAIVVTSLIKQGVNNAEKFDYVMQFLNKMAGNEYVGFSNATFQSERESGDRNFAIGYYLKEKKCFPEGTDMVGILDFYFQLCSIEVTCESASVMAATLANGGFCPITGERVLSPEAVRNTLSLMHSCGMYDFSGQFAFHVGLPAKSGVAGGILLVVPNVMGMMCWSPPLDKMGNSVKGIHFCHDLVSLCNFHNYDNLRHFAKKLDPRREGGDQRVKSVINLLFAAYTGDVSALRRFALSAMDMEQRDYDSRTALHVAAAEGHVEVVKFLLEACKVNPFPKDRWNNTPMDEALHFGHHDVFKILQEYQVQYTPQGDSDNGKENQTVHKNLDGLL
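Glutamate formation by hKGA was monitored fluorometrically using coupled glutamate oxidase, HRP and Amplex Red. Substrate was added as 1 mM L-glutamine solution; incubation was 30 min at RT after an initial read.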
* marks the source's active call; other numbers are inactive results; ? = inconclusive; · = no result given; ! = a repeat was not active; [ ] = dose if it differs, or a comment. Calls follow the shape of the dose curve; as a rule, active = well fitted curve in the direction sought with a large enough effect; inconclusive = small, poorly fitted or top-dose-only effect, or another doubt; inactive = no such curve, though single readings can be large; an effect the other way counts as inactive or inconclusive. Potency is read from the fitted curve at half-maximal effect.

SMILES	G9a inh	HP1b chromo inh	JMJD2A Tudor	BAZ2B block	GLS inh
COc1ccc(CNC2CCCCC2C)c(OC)c1 (centres undefined)	14µM*	?	2µM*	56µM*	4%
Cc1ccc2[nH]c3c(=S)nc[nH]c3c2c1	1.8µM*	16%	?	-2%	1%
Cc1nc2ccc(-c3nc4ccc(N)cc4[nH]3)cc2[nH]1	?	16%	-30%	-25%	8.9µM*
O=C(CCCCCn1c(=S)[nH]c2ccccc2c1=O)N1CCOCC1	35µM*	44%	28%	-36%[57.1 µM]	·
CCSc1nc(C)nc2sc(C)c(C)c12	164%	64%	2%[11.4 µM]	41%	?
FC(F)(F)c1cccc(N2CCC(N=CN3CCCCCC3)=N2)c1	40µM*	?	-15%[11.4 µM]	40µM*	12%
Cc1cccc(/C=N/n2c(C)nnc2C)c1	?	-5%	5%	1%	16%
O=C(c1cc([N+](=O)[O-])ccc1N1CCOCC1)N1CCN(S(=O)(=O)c2ccc(F)cc2)CC1	3%[59 µM]	39%	-11%	10%	2%
CCc1ccc(CNc2ccc3c(c2)ncn3C)cc1	3.2µM*	?	?	45µM*	1%
O=C(OCCCCOC(=O)c1ccccc1)c1ccccc1	356%	228%	187%	186%	3%
CCN(CC)C(=O)c1sc2nc(-c3ccccn3)[nH]c(=O)c2c1C	·	25%	28µM*	·	0%
COc1ccc(C)cc1S(=O)(=O)N1CCC(C(=O)NCCc2ccccc2)CC1	8%[59 µM]	36%	-3%	8%	-6%
O=[N+]([O-])c1ccc(C[n+]2cccc3ccc4cccnc4c32)cc1	·	-16%	11µM*	13µM*	?
O=C(CCC1N=C2c3ccccc3N=C(SCc3ccc(Cl)cc3)N2C1=O)N1CCN(c2ccccc2)CC1 (centres undefined)	6%[59 µM]	13%	-24%	-25%	1%
NC(=O)Cc1ccc(C(=O)c2ccc(F)cc2)s1	13%	29%	-7%	-5%	0%
Cc1ccc(N/N=C(\C#N)C(N)=S)cc1C	2.8µM*	-18%	?	45µM*	-24%
Cc1ccc(OCC(=O)c2c(O)c3ccccc3oc2=O)cc1C	12%[12.7 µM]	16%	40µM*	?	15%
CC1=NS(=O)(=O)c2cc(Cl)ccc2N1	2.8µM*!	25%	-6%	5%	-4%
COc1ccc(NC(=O)Cn2cnc3c(nc4n3CCCCC4)c2=O)cc1Cl	2%[59 µM]	24%	-6%	4%	5%
COc1ccc(-c2[nH]ncc2CN2CCC(O)(c3ccc(Cl)cc3)CC2)cc1	·	31%	-20%	-12%	-3%
O=C(NCc1cccnc1)Nc1ccc(F)cc1F	5%[59 µM]	47%	-12%	12%	16%
COC1(OC)N=C(N)C2(C#N)C(c3ccc(F)cc3)C12C#N (centres undefined)	25%[12.7 µM]	11%	-28%	-33%	-9%
CCCCCCSC1=C(C#N)C(c2ccccc2)CC(=O)N1 (centres undefined)	-15%[12.7 µM]	22%	-3%	-29%	-7%
Cc1cc(C(=O)Nc2ccc(S(=O)(=O)N3CCOCC3)cc2)ccc1[N+](=O)[O-]	23%[0.501 µM]	9%	-18%	-10%	-2%
CC(C)(Sc1ccc(CCN(CCCCC2CCCCC2)C(=O)NC2CCCCC2)cc1)C(=O)O	79µM*	14%	79µM*	79µM*	7%
SMILES	G9a inh	HP1b chromo inh	JMJD2A Tudor	BAZ2B block	GLS inh
CC1CCCN(S(=O)(=O)c2ccc3[nH]c(=O)cc(C(=O)NCCCN4CCCCCC4)c3c2)C1 (centres undefined)	·	·	·	·	0%
CS(=O)(=O)c1ccc(C(=O)Nc2ccc(N3CCCC3)cc2)c(Cl)c1	10µM*	-10%	-17%	-12%	3%
COc1ccc(C(c2c(C)[nH]n(-c3ccccc3)c2=O)c2c(C)[nH]n(-c3ccccc3)c2=O)cc1OC	?	-51%	?	?	3%
C/C=C\C=C/C(=O)Nc1cccc(C2=NOC3(C2)C[C@@H](C(N)=O)N(C(=O)/C=C/C=C\C)C3)c1 (some centres undefined)	?	?	50µM*	79µM*	11µM*
Cc1ccc(Cl)cc1N1CCN(Cc2nc3c(c(=O)[nH]c(=O)n3C)n2Cc2ccccc2F)CC1	40µM*	19%	?	4%	-8%
CCOC(=O)C(=O)NCc1ccc(/C=C2/N=C(C)C(C(=O)OCC)=C2O)o1	·	2%	-13%	-7%	51%
Cc1ccc(O)c(C(=O)C=Cc2ccccc2)c1	·	?	40µM*	·	16%
CCc1ccc(NC(=O)c2sccc2-n2cccc2)cc1	-39%[59 µM]	-3%	-31%	-9%	9%
O=C(CNCC1CCCO1)Nc1ccccc1N1CCCCCC1 (centres undefined)	45µM*	-14%	?	?	19%
CC1(C)CC(NC(=O)C23CCC(C)(C(=O)C2=O)C3(C)C)CC(C)(C)N1 (centres undefined)	0%[59 µM]	20%	-13%	-3%	1%
Cc1cccn2c(=O)c3cc(C(=O)NCCN4CCOCC4)c(=N)n(CCCN4CCOCC4)c3nc12	50µM*	?	-28%	-25%	-20%
Cc1cccc(NC(=O)CSc2ccc(-c3ccccn3)nn2)c1C	7%	28%	8.9µM*	2.8µM*	2%
Oc1cc(CNCc2ccccc2)c(O)cc1CNCc1ccccc1	·	32µM*	7.9µM*	·	18µM*
O=C(CCCCCCCCCCCCC1CCCC1)Nc1ccc(S(=O)(=O)c2ccc(NC(=O)CCCCCCCCCCCCC3CCCC3)cc2)cc1	-9%[2.33 µM]	·	·	·	5%
CCCC(=O)Nc1cc(OC)c(OC)cc1C(=O)O	5%[59 µM]	31%	5%	2%	1%
CCOC(=O)c1c[nH]c(=S)n1C	22µM*	-15%	32µM*	-22%	-9%
Cc1ccc(C)c(NC(=O)CN(C)C(=O)C2CCCC2)c1	?	30%	-18%	17%	0%
NC(=O)CC1Nc2cccc3cccc(c23)NC1=O (centres undefined)	6%[59 µM]	?	-27%	12%	18%
COC(=O)COc1ccc(S(=O)(=O)Nc2cc(OC)ccc2OC)cc1	-27%[2.33 µM]	·	·	36%	·
C[C@H](NC(=O)OCc1ccccc1)C(=O)N[C@@H](Cc1c[nH]c2ccccc12)C(=O)O	-12%[2.33 µM]	41%	-8%	8%	6%
CCOC(=O)c1cc2c(=O)n3ccccc3nc2n(C(C)C)c1=NC(=O)c1c(-c2ccccc2Cl)noc1C	0%	46%	5%	·	-10%
